From PubChem
Hits are enriched below; roughly 7.5% of the tested compounds scored in any of these assays.
ELG1 genotox = inducers of genotoxicity in HEK293T ELG1-luciferase cells; HEK293T ELG1-luciferase reporter, luminescence, 16 h; Potency, µM (top dose mostly 46 µM), for the others: at the top dose activity change, positive = activation, usual class: activators; 330,000 compounds, 1.3% hits; AID 504466; further: % of control where 0% means no effect; nearly all actives have a fitted effect of over 60% in size
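Luminescence read-out: rising ELG1-luciferase signal, reflecting elevated ELG1 protein under genetic stress, flags genotoxic compounds. Cells were treated for 16 hr at 37 °C before ONE-Glo detection.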
SMN2 splice enh = SMN2 splice variant enhancement; 210,000 compounds, 2.8% hits; HEK293 SMN2-luciferase splicing reporter, luminescence, 30-36 h; Potency, µM (highest dose often 46.1 µM), for inactives: top-dose activity change, positive = activation, hits mostly activators; AID 1458; further: % of control where 0% means no effect; nearly all actives have a fitted effect of over 55% in size
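HEK293 cells carry an SMN2 […]–luciferase reporter in which exon 7 inclusion puts luciferase in frame. Cells were plated 10-12 h before compound addition, then incubated 30-36 h at 37C. ONE-Glo luminescence was read; sodium butyrate at 4.5 mM final served as control.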
FLuc counter = firefly luciferase modulation, counter-screen for miR-21 project | P08659 | purified FLuc, Km substrates, luminescence inhibition | 360,000 compounds, 6.9% hits | Potency, µM (top dose mostly 57.5 µM), for the others: at the top dose activity change, negative = inhibition, actives largely listed as inhibitors;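 further: plate controls were vehicle for no effect and reference inhibitor for full effect; nearly all actives have a fitted effect of over 55% in size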
Target sequence (P08659 whole entry, looked up): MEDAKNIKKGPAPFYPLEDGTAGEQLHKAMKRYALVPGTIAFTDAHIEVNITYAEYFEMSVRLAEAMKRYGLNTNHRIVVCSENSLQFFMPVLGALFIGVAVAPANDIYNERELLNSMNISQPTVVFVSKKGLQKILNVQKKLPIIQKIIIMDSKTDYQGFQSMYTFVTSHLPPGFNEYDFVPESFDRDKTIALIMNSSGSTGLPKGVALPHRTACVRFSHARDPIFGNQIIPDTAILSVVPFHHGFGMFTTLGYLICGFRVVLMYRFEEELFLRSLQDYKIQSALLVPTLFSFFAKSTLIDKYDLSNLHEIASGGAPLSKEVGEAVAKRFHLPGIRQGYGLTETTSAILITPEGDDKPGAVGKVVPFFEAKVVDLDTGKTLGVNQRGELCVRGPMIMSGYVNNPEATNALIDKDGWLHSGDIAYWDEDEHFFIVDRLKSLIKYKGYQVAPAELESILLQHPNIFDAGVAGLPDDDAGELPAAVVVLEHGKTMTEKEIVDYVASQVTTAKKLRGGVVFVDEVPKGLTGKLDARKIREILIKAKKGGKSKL
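Biochemical qHTS of compounds, final roughly 60 µM downward over six points, against 10 nM purified firefly luciferase using Km concentrations of substrates (10 uM D-luciferin, 10 uM ATP) in Tris acetate pH 7.5 buffer; luminescence output.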
Rab9 promoter act = activators of Rab9 promoter | Huh7 Rab9 promoter-luciferase reporter, luminescence, 24 h | Potency, µM (top dose mostly 9.22 µM), without a hit: at the top dose activation, negative = inhibition, hits mostly activators | 320,000 compounds, 2.8% hits; further: % of control where 0% means no effect; nearly all actives have a fitted effect of over 60% in size
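Cells were plated at 1500 per well in reduced-serum medium with 10% FBS and left 2 h. Compound in DMSO was then added for 24 h at 37 °C. Reporter signal was read by luminescence after 10 min with luciferase detection reagent.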
NPC1 prom act = activates the NPC1 promoter. 320,000 compounds, 2.4% hits. AID 485313. Huh7 NPC1 promoter luciferase reporter, 24 h. Potency, µM (top dose mostly 9.22 µM), for the others: top-dose activation, hits mostly activators; further: % of control where 0% means no effect; nearly all actives have a fitted effect of over 60% in size
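Compounds in DMSO were transferred onto Huh7 NPC1-luciferase reporter cells pre-incubated 2 h; after 24 h at 37 °C, Amplite reagent was dispensed and luminescence recorded 10 min later.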
Luc counter = counter-screen: inhibitors of Kinase-Glo firefly luciferase; Kinase-Glo luciferase, ATP luminescence, 8 min; 200,000 compounds, 0.28% hits; AID 1379; Potency, µM (top dose mostly 38.3 µM), for inactives: at the top dose activity change, negative = inhibition, actives largely listed as inhibitors; Q27757; further: on the % scale 0 is the no-effect control and ±100 the full control effect; nearly all actives have a fitted effect of over 60% in size
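Light output from Kinase-Glo luciferase with luciferin and 10 uM ATP in 50 mM imidazole pH 7.2, KCl, MgCl2, Tween 20, BSA; compound pin-delivered, 8-min ambient incubation, then luminescence read.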
The depositor's hits bear a star; ? = inconclusive; . = no result given; [ ] = remark or other dose. The call rests on the fitted dose curve; in most records, active means well fitted curve in the direction sought with a large enough effect; inconclusive means small, poorly fitted or top-dose-only effect, or another doubt; inactive means no such curve, though single readings can be large; an effect the other way counts as inactive or inconclusive. Potency means the concentration at half of the fitted maximal effect.

SMILES	ELG1 genotox	SMN2 splice enh	FLuc counter	Rab9 promoter act	NPC1 prom act	Luc counter
CC1CCCC2(C1)NC(=S)N(c1ccccc1)N2 (centres undefined)	1.6%	-10.8%	-3.9%	-9.6%	6.4%	-3.5%
C/C(=N\Nc1ccccc1C)c1cccnc1	10.8%	.	16.9µM*	3.8%	2.0%	.
Cn1ccnc1SCC(=O)Nc1cccc(Br)c1	.	-0.7%	-16.3%	.	.	.
Cc1cc(NC(=O)c2cccc(Br)c2)n[nH]1	?	.	19µM*	?	?	.
CN1c2ccccc2N(C)C1c1ccc2c(c1)OCO2	1.7%	-0.7%	8.9%	-19.6%	-6.4%	-0.2%
CCc1nnc(NC(=O)C=C(C)C)s1	?	10µM*	?	?	?	1.6%
Cc1ccccc1Nc1nc(N)nc(COC(=O)C2CCCCC2)n1	11.9%	13.5%	15.1µM*	13.1%	-1.3%	-5.8%
O=C(N/N=C/c1ccc(O)cc1)Nc1cccc2nsnc12	1.1%	.	12µM*	27.9%	10.7%	-1.8%
COC(=O)c1c(NC(=O)c2ccccc2C(=O)O)sc2c1CCCC2	.	11.8%	12µM*	.	.	.
CCCCN=C1NN=C(c2ccc3c(c2)OCCO3)CS1	1.83µM*	.	3.01µM*	0.891µM*	1.26µM*	-24.1%
Cc1cccc(CSc2nnc(-c3ccco3)o2)c1	?	26.0%	?	15.8%	17.8%	-0.2%
COc1cccc2cc(C(=O)N3CCc4ccccc4C3)c(=O)oc12	?	-5.3%	16.9µM*	5.7%	-0.2%	-4.7%
CCOC(=O)c1ccc(NC(=O)c2cc3ccccc3o2)cc1	15.2%	-15.0%	9.53µM*	?	?	-9.8%
O=C(Nc1cccnc1)C1COc2ccccc2O1 (centres undefined)	1.3%	-4.9%	-2.6%	-2.7%	0.1%	-6.8%
Cc1ccc(-n2ncc(C(=O)NCCc3ccsc3)c2C2CCN(C(=O)OC(C)(C)C)CC2)cc1C	.	.	-0.5%	.	.	.
Cc1cc(C)n(C(=O)CN(C)S(=O)(=O)c2ccc([N+](=O)[O-])cc2)n1	-3.3%	.	-2.1%	-2.9%[1.84 µM]	-4.4%	.
Cc1ccc(C(=O)Nc2ncc(C)s2)s1	?	.	0.849µM*	?	0.447µM*	.
Cc1cccc(OCc2nc(C#N)c(NCc3ccccc3Cl)o2)c1	.	28.7%	?	.	.	.
Cc1ccc(CSc2ccc(-c3ccco3)nn2)cc1	?	11.2µM*	4.78µM*	2.82µM*	3.55µM*	-13.8%
Cc1ccccc1C(=O)N(Cc1ccc(N(C)C)cc1)Cc1ccco1	.	2.7%	-2.8%	.	.	.
COC(=O)c1ccccc1NC(=O)c1c(C)oc2ncn(C)c(=O)c12	.	-1.4%	-5.0%	.	.	.
COC(=O)[C@@H](Cc1c[nH]c2ccccc12)NC(=O)c1cc(=O)[nH]c2ccccc12	-3.8%	.	0.4%	1.6%	-0.8%	.
Nc1nc(C2CC2)c(Sc2sc(N)nc2C2CC2)s1	-6.4%	15.8µM*	-1.3%	-3.5%	0.9%	-2.6%
C=CCNC(=O)NC(=O)COC(=O)CCCSc1nc2ccccc2[nH]1	-1.9%	18.8%	-5.6%	1.5%	-0.3%	-0.7%
O=C1CCCN1CCCN=c1c([N+](=O)[O-])nn(-c2ccc(Cl)cc2)n1O	13.3%	8.2%	-1.9%	18.2%	11.4%	2.5%
Clc1ccc2nc3c4ccccc4cnn3c2c1	8.2µM*	2.82µM*	1.9µM*	-2.8%[1.84 µM]	10.4%	?
COc1ccc(C(=O)Oc2ccc(/C=N/Nc3ccc(Cl)c(C(=O)O)c3)cc2OC)cc1	9.7%	.	?	?	?	.
Cc1ncc(COP(=O)(O)O)c(C)c1O	.	-1.2%[9.22 µM]	.	.	.	-2.5%[7.66 µM]
Cc1cc(O)c(Sc2ncn[nH]2)cc1NS(=O)(=O)c1ccc(Cl)cc1	-1.0%	.	4.4%	1.6%	-0.4%	.
Cc1ccc2nc(-c3ccccc3)cc(C(=O)N3CCN(c4ccccc4O)CC3)c2c1	-28.3%	.	13.5µM*	3.6%	14.4%	.
